Assay results reported in PubChem BioAssay AID2129 (The Scripps Research Institute Molecular Screening Center, 2009).
Where “and” joins values, the source holds several entries; their conditions need not be identical. Identical values can stand only once. In all, about 320,000 compounds went through this assay and about 2,200 (0.69%) were called active.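 How the source made its calls: active means inhibition above the mean of all tested compounds plus 3 SD, cutoff set per campaign (cut at about 30% in these data); inactive means the rest.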 What follows is part of a selection rich in actives, with near analogues and random picks from the rest. Some compounds were tested as several samples or in several runs, with calls that do not always agree.

biological target: Bcl-2-like protein 1 (Homo sapiens) (UniProt Q07817); test: inhibitors of human Bcl-xL, primary screen, biochemical, fluorescence polarization, HTS (AID 2129); settings: GST-Bcl-xL / FITC-Bim BH3 peptide fluorescence polarization; at 10.9 µM; stronger effect = higher value;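 further: 0% = DMSO wells and 100% = unlabeled Bim-BH3 peptide competitor; inhibitors lower millipolarization by displacing the labeled peptide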
Sequence (Q07817 whole entry, looked up): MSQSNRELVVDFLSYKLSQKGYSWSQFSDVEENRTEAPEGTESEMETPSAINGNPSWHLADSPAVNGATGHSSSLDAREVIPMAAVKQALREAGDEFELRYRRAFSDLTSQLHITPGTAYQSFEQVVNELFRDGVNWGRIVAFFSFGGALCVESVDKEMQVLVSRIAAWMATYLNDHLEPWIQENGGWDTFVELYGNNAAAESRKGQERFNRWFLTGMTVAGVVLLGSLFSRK

SMILES | inhibition
O=C1c2ccccc2-c2ncnc3c(N4CCOCC4)cc(N4CCOCC4)c1c23 | 48.5% (active)
Cc1cc(-c2csc(N)n2)c(C)n1Cc1ccccc1 | 11.3% (inactive)
CN(CC(=O)Nc1ccc(Cl)c(C(F)(F)F)c1)C(=O)CCC(=O)c1ccccc1 | 45.3% (active)
CCOc1ccc2[nH]c(=O)c(CN(Cc3nnnn3CCc3ccccc3)CC3CCCO3)cc2c1 (stereo not drawn) | 0.19% (inactive)
COc1cc(C2/C(=C(\O)c3ccc4c(c3)CC(C)O4)C(=O)C(=O)N2Cc2ccco2)ccc1O (stereo not drawn) | 0.14% (inactive)
CCN1CC=C2C(C#N)=C(N)C(C#N)(C#N)[C@H](c3ccoc3)[C@H]2C1 | 148% (active)
O=c1[nH]c(=O)c2nc3ccccc3nc2[nH]1 | 33.4% (active)
COC(=O)[C@H](Cc1ccccc1)NC(=O)Nc1ccc(OC)cc1 | 0.58% (inactive)
CNc1nc(-c2ccccc2)cc(-c2ccccc2)n1 | 2.12% (inactive)
Cc1c(Nc2cc(N3CCCC(C)C3)c3nonc3c2[N+](=O)[O-])c(=O)n(-c2ccccc2)n1C (stereo not drawn) | -1.91% (inactive)
Cc1ccc(/C=C(\C#N)C(=O)Nc2cccc3ncccc23)o1 | 102% (active)
Cc1cnc(C(=O)Oc2cccc(Cl)c2Cl)cn1 | 9.01% (inactive)
Cc1cccc(C)c1N1C(=O)CN(Cc2ccccc2)C1=S | 5.52% (inactive)
Cn1nccc1/C=N\NC(=O)c1ccc(Cl)cc1 | 7.38% (inactive)
CC[C@]1(O)C[C@@H]2CN(CCc3c([nH]c4ccccc34)[C@@](C(=O)OC)(c3cc4c(cc3OC)N(C)[C@H]3[C@@](O)(C(=O)OC)[C@H](OC(C)=O)[C@]5(CC)C=CCN6CC[C@]43[C@@H]65)C2)C1 | 105% (active)
O=C(Nc1nnc(SCc2ccccc2Cl)s1)c1cccc([N+](=O)[O-])c1 | 9.99% (inactive)
CC/C(C)=N/Nc1nc2sc3c(c2c(=O)[nH]1)CC(C)(C)OC3 | 67.3% (active)
Cc1cc(S(=O)(=O)NCc2ccccn2)c(Cl)cc1Cl | 4.73% (inactive)
Cc1ccc(C(=O)CCC(=O)N(C)CC(=O)Nc2c(Cl)cccc2Cl)cc1 | -0.97% (inactive)
COCCCNC(=S)N(Cc1ccccc1)Cc1ccc(F)cc1 | 3.88% (inactive)
Cc1c(C)c(C)c2[nH]c(=S)[nH]c2c1C | -44% (inactive)
Cc1ccc(S(=O)(=O)NNC(=O)/C=C/c2cccc(F)c2)cc1 | 6.57% (inactive)
COC(=O)Cc1cc(=O)oc2c(C)c(O)ccc12 | 4.68% (inactive)
CSc1ccc(CN2C(=O)NC3(CCCCCC3)C2=O)cc1 | 0.37% (inactive)

SMILES | inhibition
O=C(NC1CC2CCCC(C1)N2C(=O)N1CCCCC1)C1CCCCC1 (stereo not drawn) | 0.87% (inactive)
Cc1nn(-c2ccc([N+](=O)[O-])cc2)c(N)c1-c1ccccc1 | -20.3% (inactive)
O=C(NCc1ccccn1)c1ccc2nc(-c3ccco3)c(-c3ccco3)nc2c1 | 61.7% (active)
Cc1cccn2c(=O)c3cc(C(=O)NCC4CCCO4)c(=N)n(Cc4ccc(F)cc4)c3nc12 (stereo not drawn) | 0.48% (inactive)
CC1(OC(=O)C2CCCC2)C(=O)C=C2C=C(c3ccc(C#N)cc3)OC=C2C1=O (stereo not drawn) | 10.6% (inactive)
Nc1cc(N2CCCCCC2)c2nonc2c1[N+](=O)[O-] | 53.6% (active)
O=C(CNC(=O)Cc1ccccc1)N=Nc1c(O)[nH]c2ccc(Br)cc12 | 10.3% (inactive)
O=C(COC(=O)c1ccccc1C(=O)N1CCN(c2ccccc2)CC1)NCc1ccccc1 | 56.5% (active)
Fc1ccccc1/C=N/Nc1cc(N2CCCCC2)ncn1 | 1.94% (inactive)
CCn1c(SCc2ccccc2)nc2cc(OC)c(OC)cc2c1=O | 3.12% (inactive)
CC(C)(C)C1CCc2c(sc3nc(SCC(N)=O)nc(N)c23)C1 (stereo not drawn) | 0.88% (inactive)
Cc1cc(C)cc(NC(=O)NCc2ccccn2)c1 | 0.71% (inactive)
CCOC(=O)C(Cc1ccccc1)NC(=O)CCC(=O)c1ccc(OC)cc1 (stereo not drawn) | 6.1% (inactive)
Cc1cccc(C(=O)OCC(=O)NCC(C)C)c1O | 2.99% (inactive)
Cc1ccc(SCC(=O)NNC(=O)c2ccc(S(C)(=O)=O)cc2)cc1 | 1.39% (inactive)
Cc1cc(N2C(=O)C(O)=C(C(=O)c3ccc(C)o3)C2c2ccc(OCc3ccccc3)cc2)no1 (stereo not drawn) | 11.2% (inactive)
C[N+](C)(CCCCCC[N+](C)(C)CCCN1C(=O)c2cccc3cccc(c23)C1=O)CCCN1C(=O)c2cccc3cccc(c23)C1=O | 1.22% (inactive)
CC1CC(C)CN(S(=O)(=O)c2cccc(C(=O)N3C(=O)c4cccc(N)c4C3=O)c2)C1 (stereo not drawn) | 30.5% (active)
COC(=O)c1ccc(SCc2ccccc2)nc1 | 6.87% (inactive)
COCCOC(=O)c1sc(=S)n(CCOC)c1N | 90.3% (active)
O=C(CN1CCSCC1)N/N=C/c1ccc(F)cc1F | 2.55% (inactive)
CCOC(=O)CNc1nc2ccccc2n2c(C)nnc12 | 4.27% (inactive)
C=CCOc1cccc(C2C(C(=O)c3ccc(C)o3)=C(O)C(=O)N2CCCn2ccnc2)c1 (stereo not drawn) | 0.01% (inactive)
CCOC(=O)c1cc(C#N)c(N2CCCCC2)nc1-c1ccccc1 | -1.67% (inactive)

SMILES | inhibition
CN1c2ccc(C=O)c3c(C=O)ccc(c23)N(C)C1(C)C | 144% (active)
CCCCC1=CC2=CC(=O)C(C)(OC(=O)CC)C(=O)C2=CN1CCCOC(C)C (stereo not drawn) | 25.5% (inactive)
O=C(NC1CCCCC1)N1CCc2[nH]c3ccccc3c2C1 | 16.5% (inactive)
Cc1ccc(C2Nc3cccc4cccc(c34)N2)cc1 | 31.7% (active)
C=CCc1ccccc1OCC(=O)N/N=C/c1ccccc1OCC | 0.68% (inactive)
CSc1ccc(CN(C)CC(=O)NCc2ccc(F)cc2)cc1 | 5.75% (inactive)
CCOC(=O)N1CCN(S(=O)(=O)c2cc(Br)cc3c2N(C(=O)C2CC2)CC3)CC1 | -4.43% (inactive)
COC(=O)c1cccc(N2C(=O)C3C4C=CC(CC4)C3C2=O)c1 (stereo not drawn) | 2.84% (inactive)
COc1ccc(CN2CCn3ncc(C(=O)Nc4ccc(Cl)cc4Cl)c3C2=O)cc1 | 2.02% (inactive)
O=c1[nH]c(=S)[nH]c2[nH]c(=S)[nH]c12 | 44% (active)
NS(=O)(=O)c1ccc(NC(=O)COC(=O)c2c3c(nc4ccccc24)/C(=C\c2ccc4c(c2)OCO4)CCC3)cc1 | 34.1% (active)
CN1CCN(S(=O)(=O)c2cccc(C(=O)O)c2)CC1 | 6.51% (inactive)
CC(=O)Nc1ccc(NC(=O)CSC2=NS(=O)(=O)c3ccccc3N2)cc1 | 1.27% (inactive)
O=C(c1cc(=O)c2ccccc2o1)N1CCN(c2ccccc2)CC1 | -0.91% (inactive)
CN(C(=O)COC(=O)CCCc1c[nH]c2ccccc12)c1c(N)n(Cc2ccccc2)c(=O)[nH]c1=O | -5.75% (inactive)
Cc1c(CN2CCCCC2)c(O)n(CCO)c(=O)c1C#N | 21.4% (inactive)
COc1ccccc1NC(=O)C[n+]1ccccc1 | -1.13% (inactive)
COCCn1c(N)c(N(Cc2ccccc2)C(=O)C2CCCCC2)c(=O)[nH]c1=O | -0.25% (inactive)
O=C(CSc1ncccn1)N1CCCC1 | 1.98% (inactive)
Cc1c(-c2ccccc2)nc(N)c(C#N)c1-c1cccs1 | 8.08% (inactive)
NC(=O)c1nsc(C(=O)N(CC(=O)NCc2ccc(F)cc2)Cc2ccco2)c1N | 1.4% (inactive)
Cc1oc2c(c1C(=O)N1CCOCC1)C(=O)c1ccccc1C2=O | -1.81% (inactive)
CC(C)=CCCC(C)CN1CCC(n2nccc2NC(=O)c2ccccc2)CC1 (stereo not drawn) | 3.8% (inactive)
COc1ccc(-n2ncc3c2CC(C)(C)CC3NC(=O)CCc2c(C)nn(C)c2C)cc1 (stereo not drawn) | 6.1% (inactive)

SMILES | inhibition
COC(=O)[C@H]1[C@H]2C[C@H]3c4[nH]c5ccccc5c4CCN3C[C@@H]2CC[C@@H]1O | 6.53% (inactive) and 60% (active)
O=C(NCCCc1ccccc1)C(=O)c1c[nH]c2ccccc12 | 4.6% (inactive)
CCCn1c(C(C)Nc2nc(-c3ccc(C)cc3)cs2)nc2cc(Cl)c(N3CCCCC3)cc21 (stereo not drawn) | 4.98% (inactive)
CCCc1c(C)nc2c(Br)cccc2c1Cl | 2.17% (inactive)
CC(C)CN(C(=O)CSc1ncnc2sccc12)C1CCS(=O)(=O)C1 (stereo not drawn) | 0.66% (inactive)
C=CCNc1nnc(C)c2ccccc12 | 1.09% (inactive)
O=C1c2ccccc2C(=O)c2c1cccc2N1CCN(CCO)CC1 | 60% (active)
C[n+]1ccc(C(=O)NCc2ccccc2)cc1 | -12.9% (inactive)
O=C(CNC(=O)c1ccc(F)cc1)c1ccccc1 | -1.14% (inactive)
CCOC(=O)c1c(NC(=O)/C=C/c2ccco2)sc(C)c1C | 0.59% (inactive)
O=C1CCC(=O)N(O)CCCCCNC(=O)CCC(=O)N(O)CCCCCNC(=O)CCC(=O)N(O)CCCCCN1 | 6.42% (inactive)
O=C(NCCc1ccc(C(F)(F)F)cc1)c1ccc2c(c1)OCO2 | 2.41% (inactive)
Cc1nnsc1S(=O)(=O)Cc1ccccc1Cl | 1.84% (inactive)
Cc1ccnc(NC(=O)C2CCN(S(=O)(=O)c3c(C)c(C)cc(C)c3C)CC2)c1 | -0.18% (inactive)
COc1ccc(CNc2nnnn2C)cc1 | -1.64% (inactive)
CN(C(=O)CSc1nnc(-c2ccc3c(c2)OCO3)o1)C1CCS(=O)(=O)C1 (stereo not drawn) | 3.5% (inactive)
CC(OC(=O)C1CC(=O)N(Cc2ccccc2)C1)C(=O)Nc1ccccc1[N+](=O)[O-] (stereo not drawn) | 5.02% (inactive)
COCCNC(=O)C(c1ccc(C)cc1)N(C(=O)CCC(=O)Nc1ccccn1)c1cccc(C)c1 (stereo not drawn) | 3.67% (inactive)
Cc1cccn2c(=O)c3cc(C#N)c(=O)n(CCCN4CCOCC4)c3nc12 | 28.5% (inactive)
CC1(C)c2[nH]c3ccccc3c2C[C@H]2C(=O)N(N)CC(=O)N21 | 1.69% (inactive)
CC(=O)c1cnn(-c2cc(Oc3ccc(F)cc3)ncn2)c1C | 2.24% (inactive)
